# gsp ag: agonists of gsp mutant (McCune-Albright syndrome); gsp mutant cells, cAMP HTRF, 30 min; Potency, µM (doses to about 76.9 µM), for inactives: at the top dose activation (cAMP increase), most hits filed as activators; hit rate 0.13% among 340,000; AID 624287; active means well fitted activation curve with a large enough effect; inconclusive means small, poorly fitted or top-dose-only effect, or another doubt; inactive means no such curve, though single readings can be large or run the other way; cell line not stated here;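 further: phosphodiesterase inhibitor Ro 20-1724 added with compounds to block cAMP breakdown; potency means the concentration at half of the fitted maximal effect; nearly all actives have a fitted effect of over 60% in size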
#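 Cells in DMEM/10% FBS with G418 were pretreated with compounds in DMSO plus […] (300 uM stock) for 30 min at 37C. cAMP was measured by HTRF (cAMP-d2 plus anti-cAMP antibody-K) after 30 min at room temperature.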
# RXFP1 ag: RXFP1 (human) receptor agonism. Q9HBX9. HEK293T-RXFP1 cAMP TR-FRET, 30 min; response scale: percent of porcine relaxin response, buffer zero. Potency, µM (highest dose often 57.5 µM), inactives show top-dose activation, most hits filed as activators. hit rate 0.3% among 370,000. AID 2676; active means well fitted activation curve with a large enough effect; inconclusive means small, poorly fitted or top-dose-only effect; further: potency means the concentration at half of the fitted maximal effect; on the % scale 0 is the no-effect control and ±100 the full control effect; nearly all actives have a fitted effect of over 60% in size
# Target sequence (Q9HBX9 whole entry, looked up): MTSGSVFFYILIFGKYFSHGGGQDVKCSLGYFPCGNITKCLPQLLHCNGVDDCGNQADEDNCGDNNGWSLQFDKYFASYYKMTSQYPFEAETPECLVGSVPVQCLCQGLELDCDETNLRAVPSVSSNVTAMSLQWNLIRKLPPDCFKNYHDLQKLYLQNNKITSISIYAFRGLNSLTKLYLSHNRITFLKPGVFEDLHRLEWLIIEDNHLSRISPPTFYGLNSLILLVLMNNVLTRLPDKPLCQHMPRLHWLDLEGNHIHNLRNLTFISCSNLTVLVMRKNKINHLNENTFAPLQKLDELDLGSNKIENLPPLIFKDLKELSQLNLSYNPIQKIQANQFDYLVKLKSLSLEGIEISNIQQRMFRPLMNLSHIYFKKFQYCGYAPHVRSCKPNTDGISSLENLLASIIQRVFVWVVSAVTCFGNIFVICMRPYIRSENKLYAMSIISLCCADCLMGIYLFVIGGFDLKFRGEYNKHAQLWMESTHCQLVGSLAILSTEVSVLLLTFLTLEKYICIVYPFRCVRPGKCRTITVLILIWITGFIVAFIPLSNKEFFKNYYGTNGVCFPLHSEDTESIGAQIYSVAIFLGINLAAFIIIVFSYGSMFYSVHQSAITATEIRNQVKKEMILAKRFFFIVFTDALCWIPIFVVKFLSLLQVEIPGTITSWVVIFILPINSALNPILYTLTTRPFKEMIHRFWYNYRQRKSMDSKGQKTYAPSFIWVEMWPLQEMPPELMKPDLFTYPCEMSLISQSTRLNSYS
#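 Agonist response is measured as cAMP accumulation in an RXFP1-transfected HEK293T line under PDE4 inhibition. Values are scaled between buffer-only and 29 nM porcine relaxin, and EC50s come from standard Hill equation fits.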
# RXFP1 antag: blocks the human relaxin receptor RXFP1; activity change, negative = inhibition, % at 57.5 µM; Q9HBX9; HEK293-RXFP1, relaxin-stimulated cAMP HTRF, 30 min; hits give low values; hit rate 0.59% among 350,000; AID 1259400;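 active means activity change of -60% or lower, but not beyond a set lower limit; inconclusive means change between -60% and -40%, or beyond the set limit; inactive means change above -40%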; further: on the % scale 0 is the no-effect control and ±100 the full control effect
# pAkt inh: inhibitors of Akt phosphorylation. Neuro2A IGF-stimulated pAkt S473 HTRF, 20 min; hits give low values. AID 651550. activity change, % for hits at 50 µM. hit rate 0.32% among 360,000; in the data active means activity change below about -80%; inconclusive means mostly about -51% to -80%; further: on the % scale 0 is the no-effect control and ±100 the full control effect
#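 Neuro2A cells in DMEM with 0.5% FBS, overnight at 37 deg C, given compound at single 50 µM final, then IGF (6 nM final) for 20 min at 37 deg C. Lysed; phospho-Akt Ser473 by HTRF after 24 h, 665/615 ratio.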
# gsp antagonist: antagonizes gsp, the McCune-Albright syndrome mutation; hit rate 0.4% among 340,000; gsp-mutant cells, cAMP HTRF, 30 min; Potency, µM (doses to about 76.9 µM), inactives show at the highest dose activity change, negative = inhibition, hits mostly inhibitors; calls by dose curve; cell line not stated here;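 further: intracellular cAMP measured with PDE inhibitor Ro 20-1724 present during compound exposure; potency means the concentration at half of the fitted maximal effect; on the % scale 0 is the no-effect control and ±100 the full control effect; nearly all actives have a fitted effect of over 65% in size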
#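 Cells, 2000/well, grown 16–24 h in DMEM 10% FBS with 0.5 mg/ml G418, then compounds plus […] (300 uM addition stock), 30 min at 37C. cAMP read by HTRF (cAMP-d2 and anti-cAMP antibody-K in lysis buffer) after 30 min RT.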
# Starred values were filed as active, the others as inactive; i = inactive; ? = inconclusive; / = no result given; [ ] = remark or other dose. The list is not random: actives were taken first. Their share in the collection is about 1.2%.
SMILES,gsp ag,RXFP1 ag,RXFP1 antag,pAkt inh,gsp antagonist
COc1cccc(Cn2c(=O)cc(C)c3c(C)nn(-c4ccc(C)cc4)c32)c1,/,2%,-6,/,/
COc1ccc(OCC(=O)Nc2cccc(-c3nc4ccccc4o3)c2)cc1,3%,3%,-6,i,13%
Cc1cc(C)cc(OCC(=O)Nc2nc3c(s2)CC(C(C)(C)C)CC3)c1 (centres undefined),/,9%,/,/,/
O=C(Nc1nc2ccccc2s1)c1ccc(OCC2CCCO2)cc1 (centres undefined),12%,1%,-35,i,32µM*
CCOC(=O)C1=C(C)NC(C)=C(C(=O)OCC)C1C(=O)OCC(=O)N1CC(C)OC(C)C1 (centres undefined),5%,3%,-3,i,9%
COc1ccccc1OCCCCN1CCN(C(c2ccccc2)c2ccccc2)CC1,14%[15.4 µM],-1%,-80*,i,-14%
CCc1ccccc1-n1c(SCC(=O)Nc2ccc(C)cc2)nc2n[nH]c(C)c2c1=N,/,7%,-87*,/,/
COc1ccc(-n2c(=S)[nH]c3cc(C(=O)Nc4ccccc4OC)ccc3c2=O)c(OC)c1,4%[15.4 µM],-1%,-19,i,28µM*
O=C(c1ccc2snnc2c1)N1CCCCC1,16%,3%,3,i,8%
COc1ccc(CCN2C(=O)/C(=C\c3ccco3)SC2=S)cc1OC,5%,0%,-77*,i,-4%
COc1ccc(Nc2ncnc3c2cnn3-c2ccc(C)cc2)cc1Cl,/,4%,-9,/,/
CCc1ccc(NC(=O)CC2C(=O)N(c3ccc(OC)cc3)C(=O)N2Cc2ccc(OC)cc2)cc1 (centres undefined),/,-1%,-4,/,/
CCOC(=O)C(CC)n1cnc2c(oc3ccccc32)c1=O (centres undefined),0%,4%,-7,-113%*,-9%
CCCc1cc(=O)[nH]c2nnc(SCC)n12,/,1%,-6,/,/
Cc1ccc(-c2c(C)sc(NC(=O)C3C4CCC(O4)C3C(=O)O)c2C(=O)OC(C)C)cc1 (centres undefined),26%,6%,-12,i,-11%
[O-][n+]1ccccc1SSc1cccc[n+]1[O-],/,/,-37,/,/
O=C(NCCC1=CCCCC1)C(c1ccccc1)c1ccccc1,-21%,4%,-11,-117%*,-5%
COc1ccc(C2C=C(c3ccccc3)Nc3nc(NC(=O)/C=C/c4ccc(Cl)cc4)nn32)cc1 (centres undefined),/,10%,-12,/,/
O=C(COc1ccc2c(c1)OCO2)Nc1ccc2c(c1)oc1ccccc12,-25%,-3%,-23,-96%*,2%
O=C1c2[nH]nc(-c3ccc(F)cc3)c2C(c2ccccc2F)N1c1ccccc1 (centres undefined),/,6%,-68*,/,/
Cc1cccc(C)c1NC(=O)/C(=C/c1ccco1)c1ccccc1,-15%,1%,7,i,-10%
CCOc1ccccc1C(=O)Nc1c(C(=O)Nc2ccc(F)cc2)oc2ccccc12,/,3%,/,/,/
Cc1ccccc1CS(=O)(=O)Cc1ccc(C(=O)NCc2ccccn2)o1,14%,2%,-14,i,-9%
CCNc1nc(Oc2ccc(C(=O)OCC)cc2)nc(SC)n1,-24%,1%,-10,-121%*,-12%
C=CCOc1ccc(C2C(C(=O)c3ccco3)=C(O)C(=O)N2c2nnc(C)s2)cc1 (centres undefined),45%[15.4 µM],14µM*,-6,i,-10%
SMILES,gsp ag,RXFP1 ag,RXFP1 antag,pAkt inh,gsp antagonist
N#CCCn1cc(/C=C(\C#N)c2nc3ccccc3s2)c(-c2ccc(F)cc2)n1,?,19%,12,-88%*,4%
CS(=O)(=O)c1ccc(S(=O)CC(=O)OCc2ccccc2)c([N+](=O)[O-])c1 (centres undefined),-8%[15.4 µM],1%,-108*,i,?
CCOc1cc(C(=O)NCc2nc(-c3cccc(C)c3)no2)cc(OCC)c1OCC,/,-2%,2,/,/
Cc1ccc(CSCCNC(=O)C2CCN(S(=O)(=O)Cc3ccccc3)CC2)cc1,/,8%,0,/,/
O=C(NCCSCc1ccco1)Nc1cc(Cl)cc(Cl)c1,5%,1%,-71*,i,?
O=C(CSc1ccc2nnc(-c3ccc(F)cc3)n2n1)N1CCOCC1,20µM*,/,/,i,5%
Cc1onc(-c2c(Cl)cccc2Cl)c1C(=O)Cl,/,/,-3,/,/
CC(C)(C)c1cc(-c2csc(Nc3ccccc3)[n+]2Cc2ccc(C(=O)O)cc2)cc(C(C)(C)C)c1O,8%[15.4 µM],2%,-29,i,32µM*
COc1ccc2[nH]c3c(=S)nc[nH]c3c2c1,39%[15.4 µM],16µM*,9,i,16%
CCn1ccc(NS(=O)(=O)c2ccc(N)cc2)nc1=O,/,/,-16,/,/
Cc1noc(C)c1COc1ccccc1C(=O)N(C)Cc1ccc(C(C)(C)C)cc1,-36%,-2%,-34,i,50µM*
Cc1ccc(NC(=O)CN(C)c2ccc(S(=O)(=O)N3CCN(C)CC3)cn2)cc1,4%,1%,-17,-102%*,5%
CCOCCCn1c(SCC(=O)Nc2ccccc2OC)nc2ccccc2c1=O,8%,3%,0,i,-6%
COc1ccccc1CNC(=O)CCc1ccccc1,-8%,1%,3,i,5%
CC(Oc1ccc(F)cc1)C(=O)Nc1nc(-c2ccc(F)cc2)ns1 (centres undefined),/,-1%,?,/,/
CCc1ccccc1NC(=O)CNC(=O)c1cc(C2CC2)nc2c1cnn2C(C)C,1%,2%,5,i,-9%
N#CCCn1c(C2CCCCC2)nc2ccccc21,-5%,0%,-23,-122%*,0%
Cc1ccc2nc(N/C(=N/S(=O)(=O)c3ccc(F)cc3)c3ccccc3)sc2c1,3%,-1%,9,i,25µM*
CCCc1ccc(OCc2ccc(C(=O)N3CCN(c4ccccn4)CC3)o2)c(OC)c1,-55%,0%,-63*,i,?
Cc1cc(OC(C)C(=O)N(Cc2ccco2)Cc2ccccc2F)cc(C)c1Cl (centres undefined),/,-6%,-72*,/,/
CCOC(=O)C1=C(C)N(C)C(C)=C(C(=O)OCC)C1c1ccc(Cl)cc1,-3%[15.4 µM],1%,-61*,i,5%
O=C(Nc1ccccc1F)c1ccc(O)c2ncccc12,/,1%,/,/,/
CSc1nc2c(c(=O)[nH]c(=O)n2C)n1Cc1ccccc1Cl,-10%,-1%,-2,i,-12%
Cc1csc(Sc2nc3c(c(=O)[nH]c(=O)n3C)n2Cc2ccccc2Cl)n1,1%,-1%,-11,i,40µM*
COc1cccc(CN(C(=O)COc2ccc(Cl)c(C)c2)C2CCS(=O)(=O)C2)c1 (centres undefined),/,0%,-17,/,/
O=C(Nc1nc(-c2cccs2)cs1)c1ccc([N+](=O)[O-])o1,9%,-2%,3,i,35µM*

# Screening results (PubChem)
